# Sampled rows, rich in hits. Any-hit rate of the full collection: about 4.7%.
# D1 agonist: Allosteric Agonists of the Human D1 Dopamine Receptor: qHTS; D(1A) dopamine receptor (Homo sapiens), P21728; HEK293 T-REx D1 cells, calcium flux, agonist mode; AID 504660, 2011; hit rate 1% among 360,000; activation, % at 2 µM
# Target sequence (P21728 whole entry, looked up): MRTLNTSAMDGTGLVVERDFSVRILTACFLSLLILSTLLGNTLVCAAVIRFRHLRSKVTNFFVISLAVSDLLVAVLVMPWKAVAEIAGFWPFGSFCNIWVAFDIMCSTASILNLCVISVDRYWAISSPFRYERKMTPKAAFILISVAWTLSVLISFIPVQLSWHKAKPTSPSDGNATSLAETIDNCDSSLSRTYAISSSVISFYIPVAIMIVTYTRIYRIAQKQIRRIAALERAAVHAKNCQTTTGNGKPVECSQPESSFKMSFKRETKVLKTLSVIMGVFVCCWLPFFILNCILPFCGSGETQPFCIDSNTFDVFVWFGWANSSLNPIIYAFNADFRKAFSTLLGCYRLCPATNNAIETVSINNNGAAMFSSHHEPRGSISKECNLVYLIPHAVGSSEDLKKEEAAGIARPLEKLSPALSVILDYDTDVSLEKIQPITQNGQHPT
#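 Inducible HEK293 T-REx D1 cells, force-coupled to calcium signalling, were plated at 4000 cells/well with tetracycline and held overnight at 30 C. After no-wash calcium dye loading, compound-evoked calcium rise over 180 s flagged agonists.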
# D1 PAM: Potentiators of Human D1 Dopamine Receptor: qHTS; HEK293 TREx D1 cells, calcium flux, dopamine EC20 potentiation; AID 504651, 2011; hit rate 0.036% among 360,000; D(1A) dopamine receptor (Homo sapiens), P21728; potentiation, % at 10 µM; in the data active = potentiation above about 30%
# D1 antag: Antagonist of Human D 1 Dopamine Receptor: qHTS; D(1A) dopamine receptor (Homo sapiens), P21728; HEK293 TREx D1 cells, calcium flux, dopamine EC80; stronger effect = lower value; activity change, negative = inhibition, % at 10 µM; hit rate 3.2% among 360,000; AID 504652, 2011; in the data active = activity change below about -30%
#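 Tetracycline-induced HEK293 T-REx cells with force-coupled D1 receptor were loaded with a no-wash calcium dye. Compound was added after a 10 s baseline and read kinetically for 180 s; EC80 dopamine was then added and calcium flux followed another 180 s.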
# TRHR enhancer: qHTS for Small Molecule Agonists and Allosteric Enhancers of Human TRH Receptor: Primary Screen for Enhancers. Thyrotropin-releasing hormone receptor (Homo sapiens), P34981. TRHR cells, fluo-8 calcium fluorescence, EC20 TRH enhancement. enhancement, % at 2 µM. hit rate 0.66% among 360,000; in the data active = enhancement above about 30%
#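 Enhancer read-out: after compound pinning and an initial kinetic agonist-mode read, an EC20 of TRH (10 nM final) was injected and fluo-8 calcium signal (Ex 480/Em 530) followed at 1 s/cycle for 100 cycles in TRHR-expressing cells.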
# TRHR agonist: qHTS for Small Molecule Agonists and Allosteric Enhancers of Human TRH Receptor: Primary Screen for Agonists; TRHR cells, calcium flux fluo-8, FDSS agonist mode; hit rate 0.18% among 360,000; activation, % at 2 µM
#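 Fluo-8-loaded TRHR cells; 10 s baseline, compound added, kinetic Ca2+ fluorescence read 1/s, agonist mode.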
# A number is an active result; - = inactive; . = no result shown. Cut-off read from the data, not from the text of the source, unless noted: active = activation above about 30%; inactive = the rest.
SMILES,D1 agonist,D1 PAM,D1 antag,TRHR enhancer,TRHR agonist
CCSc1ncc(Cl)c(C(=O)Nc2c(C(=O)Nc3ccccc3)oc3ccccc23)n1,-,-,-,-,-
COc1ccc(S(=O)(=O)N(CC(=O)Nc2ccccc2Br)Cc2ccccc2)cc1,44.0,-,-,-,-
CN1CCCC1CCNS(=O)(=O)c1ccc(Br)cc1 (stereo not drawn),-,-,-33,-,-
CCOC(=O)c1c(C)[nH]c(C)c1S(=O)(=O)NCC(=O)Nc1ccc(C)cc1C,-,-,-,-,-
O=C(Nc1nnc(-c2ccncc2)o1)C1CCCCC1,-,-,-,-,-
Cc1cc(C)n(-c2ccc(C(=O)Nc3cccc([N+](=O)[O-])c3)cc2)n1,-,-,-36,-,-
CC1(c2ccc(OC(F)F)cc2)NC(=O)N(CC(=O)Nc2cccnc2Cl)C1=O (stereo not drawn),73.1,-,-62.0,-,-
COCCNC(=O)c1cc(-c2ccccc2OC)on1,-,-,-,-,-
N#C/C(=C/c1ccc(-c2ccc(S(N)(=O)=O)cc2)o1)c1nc2ccccc2s1,265,-,-,-,93
CCCn1c(=O)c(C(=O)NNC(=O)c2ccccc2[N+](=O)[O-])c(O)c2ccccc21,-,-,-,-,-
Cc1ccccc1OCC(O)CN1CCN(CC(O)COc2ccccc2C)CC1 (stereo not drawn),53.5,-,-,-,-
CCNC(=S)NNC(=O)c1cc(-c2ccccc2C)nc2ccccc12,-,-,-,-,-
CC(C)Cn1c2c(c(=O)[nH]c1=O)C(C(F)(F)F)(C(F)(F)F)N=C(CCC1CCCCC1)N2,31,-,-,-,-
COc1ccc(/C=N/NC(=O)c2ccccc2O)cc1CN1CCOCC1,-,-,-33.3,-,-
COc1cc(NS(=O)(=O)c2ccc(NC(=S)NC(=O)C3CCCC3)cc2)nc(OC)n1,-,-,-35,-,-
C=CCN1C(=O)C2(NC(=O)c3ccccc3N2)c2ccccc21 (stereo not drawn),-,-,-,-,-
COc1ccc(N2CCN(c3ncccc3C#N)CC2)cc1,-,-,-,-,-
COC(=O)C1=C(C)Nc2nc(-c3ccccc3)nn2C1c1ccc(C)o1 (stereo not drawn),-,-,-57.1,-,-
CN(C)CCNC(=O)c1ccc(COc2ccc(Cl)cc2Cl)cc1,95,-,-64,-,-
Cc1cc(C)cc(NC(=O)CN2CCN(c3ccccc3)CC2)c1,-,-,-32,-,-
O=C(CCCl)Nc1cccc2cccnc12,-,-,-,-,-
CN(CCOc1ccccc1)C(=O)C1CCN(C(=O)c2ccc(Cl)cc2)CC1,-,-,-,-,-
COc1ccc(Cl)cc1NS(=O)(=O)c1c(C)nc2scc(C)n2c1=O,-,-,-,-,-
CCNC(=O)c1c(C)oc2ncn(C)c(=O)c12,-,-,-,-,-
O=C(Nc1cccc(F)c1)c1cc(S(=O)(=O)N2CCOCC2)cs1,-,-,-84,-,-
SMILES,D1 agonist,D1 PAM,D1 antag,TRHR enhancer,TRHR agonist
Cc1csc2nc3cc(C(N)=O)ccc3c(=O)n12,-,-,-44,-,-
Cc1ccc(CN2C(=O)SC(Nc3ccc(Cl)cc3)C2=O)cc1 (stereo not drawn),-,-,-,-,-
O=S(=O)(Nc1ccc(F)cc1F)c1ccc(-n2cccn2)cc1,-,-,-,-,-
O=C(Nc1ccccc1)c1cnc[nH]1,-,-,-,-,-
Cc1ccc(OCCSc2nc3ccccc3n2CC(=O)N2CCOCC2)cc1,-,-,-,-,-
O=C(CSc1nnc(Cn2c(=O)sc3ccccc32)n1-c1ccccc1)NCc1ccco1,-,-,-,40.1,-
COc1ccc(CCNC(=O)C2CCN(S(=O)(=O)c3ccc(C)cc3)CC2)cc1,-,-,-35,-,-
CC(Oc1ccccc1)C(=O)N=Nc1c(O)[nH]c2ccc(Br)cc12 (stereo not drawn),-,-,-35.8,-,-
CCOC(=O)N1CCC(Nc2c(NCCCOC)c(=O)c2=O)CC1,-,-,-34,-,-
COc1cc(NC(=O)Cn2c(=O)n(-c3ccccc3)c(=O)c3c4c(sc32)CCCC4)cc(OC)c1,-,-,-,-,-
O=C(Nc1ccc2c(c1)CCCN2C(=O)c1cccs1)c1cccc(C(F)(F)F)c1,-,-,-58,-,-
O=S(=O)(Nc1ccc(OC(F)(F)F)cc1)c1ccc(N2CCCCS2(=O)=O)cc1,-,-,-,-,-
Cc1cc(F)ccc1NC(=O)CN1C(=O)CCc2cc(S(=O)(=O)N3CCOCC3)ccc21,-,-,-,-,-
COc1ccc(S(=O)(=O)c2cn(C)c3cc(N4CCOCC4)c(F)cc3c2=O)cc1,-,-,-,-,-
O=c1c(Cl)c(Cl)cnn1Cc1nnc(-c2ccccc2Br)o1,235.9,-,-,39.0,-
CN(C)c1ccc(/C=C/C(=O)c2ccccc2O)cc1,35,-,-,-,-
CC(C)CCOc1ccc(Cn2c(=O)oc3ccccc32)cc1,-,-,-,-,-
COc1ccc(OC)c(NC(=O)c2nnn(Cc3ccc(Br)cc3F)c2N)c1,-,-,-,-,-
CC(=O)N1CCN(S(=O)(=O)c2cccc(C(=O)Nc3cc(C(F)(F)F)ccc3N3CCOCC3)c2)CC1,-,-,-31,-,-
Cc1ccc2c(CNCCc3ccco3)c(C(=O)O)n(Cc3ccc(F)cc3)c2c1,-,-,-,-,-
Cc1cccc(Nc2cc(C)c3c(O)cccc3n2)c1C,-,-,-92,-,-
COc1ccc(N2CCN(C(=O)Cn3nc(Cc4cccnc4)c4ccccc4c3=O)CC2)cc1,-,-,-,-,-
N/C(=N\NC(=O)c1cccs1)c1cc2ccccc2oc1=O,-,-,-,-,-
Cc1[nH]c2ccccc2c1/C=N/Nc1ccc(F)cc1F,-,-,-,-,-
COc1ccccc1OCC(=O)Nc1ccc(S(=O)(=O)N(C)c2ccccc2)cc1,-,-,-41,-,-
CCc1ccccc1Nc1nc(N)nc(CSCC(=O)Nc2ccc(C)c(C)c2)n1,-,-,-,-,-
CCOC(=O)C1CCN(C(c2cccc(OC)c2)c2sc3nc(C)nn3c2O)CC1 (stereo not drawn),-,-,-31,-,-

# Screening data (PubChem BioAssay)
